PubChem BioAssay (EPA / NIEHS)
Inconclusive results are not listed. The source made the active and inactive calls. How the source made its calls: active means hit-call score of the fitted dose curve at least 0.9, where 1 is the maximum; inconclusive means response in the unintended direction; inactive means score below 0.9.

Target: Nucleoli Translocation, AR (gene 367) (UniProt P10275)
Experiment: UPITT_HCI_U2OS_AR_TIF2_Nucleoli_Agonist: University of Pittsburgh U2OS Androgen Receptor-Transcriptional Intermediary Factor 2 (AR-TIF2) Agonism High Content Imaging Assay for Nucleoli Translocation (AID 2283998)
Description: UPITT_AR_TIF2_PPIB is a cell-based, high-content imaging assay that uses U2OS, a human osteosarcoma cell line, expressing a human androgen receptor fused to red fluorescent protein and the coactivator TIF2 fused to green fluorescent protein. UPITT_HCI_U2OS_AR_TIF2_Nucleoli_Agonist is one of four assay components measured from the UPITT_AR_TIF2_PPIB assay. It is designed to make measurements of red fluorescence localized in the nucleolar region of the cell nucleus as detected with high-content fluorescent imaging.Data from the assay component UPITT_HCI_U2OS_AR_TIF2_Nucleoli_Agonist was analyzed into 1 assay endpoint. This assay endpoint, UPITT_HCI_U2OS_AR_TIF2_Nucleoli_Agonist, was analyzed in the positive analysis fitting direction relative to DMSO as the baseline of activity. Using a type of binding reporter, measures of receptor for gain-of-signal activity can be used to understand the binding at the pathway-level as it relates to the gene AR.
Daughter plates containing 2 uL of 10 mM compounds in DMSO were prepared and replicated from the 384-well Library of Pharmacologically Active Compounds (LOPAC) master plates using the Bravo outfitted with a 384-well transfer head. Aluminum adhesive plate seals were applied with an Abgene Seal-IT 100 (Rochester, NY) plate sealer, and the plates were stored at -20 C in a Matrical MatriMinistore (Spokane, WA) automated compound storage and retrieval system. For screening, LOPAC daughter plates were withdrawn from -20C storage, thawed to ambient temperature, centrifuged 1-2 min at 50 g, and the plate seals were removed before the transfer of 98 uL of serum-free tissue culture medium (SFM) into wells using the BioTek Microflo liquid handler (BioTek, Winooski, VT) to generate a 200 uM intermediate stock concentration of library compounds (2.0% DMSO). The diluted compounds were mixed by repeated aspiration and dispensation using a 384-well P30 dispensing head on the Evolution P3 (EP3) liquid handling platform (PerkinElmer, Waltham, MA) and then 5 uL of diluted compounds was transferred to the wells of assay plates. In the LOPAC screen, compounds were individually tested at a final concentration of 20 uM (0.2% DMSO). After the diluted compounds had been transferred from the daughter plates to the primary HCS assay plates, aluminum adhesive plate seals were applied and the diluted daughter plates were stored frozen at -20C. To confirm active compounds identified in the primary screen, we withdrew the LOPAC daughter plates containing the 200 uM intermediate concentration of library compounds (2.0% DMSO) from -20C storage, thawed them to ambient temperature, centrifuged them for 1-2 min at 50 g, and removed the plate seals. A work list was generated to direct the Multiprobe Janus liquid handling platform (PerkinElmer) to cherry pick 75 uL from the wells of the diluted daughter plates that were flagged active in the primary screen and to reformat these into a 384-well plate hit confirmation daughter plate. Five microliters of primary HCS active compounds was then transferred into triplicate wells of assay plates using a 384-well P30 dispensing head on the Evolution P3 (EP3) liquid handling platform (PerkinElmer). […] Daughter plates containing 2 uL of the serially diluted compounds in DMSO were prepared and replicated from the 384-well serial dilution master plates using the Bravo outfitted with a 384-well transfer head. Aluminum adhesive plate seals were applied and plates were stored at -20C. For testing in the bioassays, daughter plates were withdrawn from -20C storage, thawed to ambient temperature, centrifuged for 1-2 min at 50 g, and the plate seals were removed before the transfer of 38 uL of SFM into wells using the BioTek Microflo liquid handler (BioTek) to generate an intermediate stock concentration of library compounds ranging from 1.95 to 500 uM (5.0% DMSO). […]

Nucleoli Translocation, AR (gene 367), sequence (P10275 whole entry, looked up): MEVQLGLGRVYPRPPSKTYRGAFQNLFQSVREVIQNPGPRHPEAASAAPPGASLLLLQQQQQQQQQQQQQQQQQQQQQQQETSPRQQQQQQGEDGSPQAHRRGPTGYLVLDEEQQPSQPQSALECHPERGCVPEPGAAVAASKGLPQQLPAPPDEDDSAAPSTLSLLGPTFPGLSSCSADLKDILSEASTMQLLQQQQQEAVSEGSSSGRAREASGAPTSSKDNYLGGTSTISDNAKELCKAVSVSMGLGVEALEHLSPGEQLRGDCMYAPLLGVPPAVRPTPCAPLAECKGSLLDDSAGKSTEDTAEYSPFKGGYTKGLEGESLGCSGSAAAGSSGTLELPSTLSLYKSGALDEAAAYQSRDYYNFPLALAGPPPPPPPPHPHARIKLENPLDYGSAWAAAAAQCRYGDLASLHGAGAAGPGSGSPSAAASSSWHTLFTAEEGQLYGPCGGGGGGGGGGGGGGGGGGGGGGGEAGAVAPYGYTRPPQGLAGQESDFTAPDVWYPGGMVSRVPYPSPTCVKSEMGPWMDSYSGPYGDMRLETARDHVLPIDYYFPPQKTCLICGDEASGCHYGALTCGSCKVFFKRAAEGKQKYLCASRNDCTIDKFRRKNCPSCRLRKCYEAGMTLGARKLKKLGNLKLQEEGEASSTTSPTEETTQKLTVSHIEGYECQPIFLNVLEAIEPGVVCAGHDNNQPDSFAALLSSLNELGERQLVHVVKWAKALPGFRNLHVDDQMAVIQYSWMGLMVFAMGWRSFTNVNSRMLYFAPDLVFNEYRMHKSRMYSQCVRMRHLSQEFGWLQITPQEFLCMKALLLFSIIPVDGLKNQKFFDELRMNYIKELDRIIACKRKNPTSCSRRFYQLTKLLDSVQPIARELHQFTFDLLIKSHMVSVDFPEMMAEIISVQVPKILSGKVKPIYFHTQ

outcome, inactive:
O=Nc1ccc(Nc2ccccc2)cc1, c1ccc2[nH]ccc2c1, CCC/C=C/C=O, NCCCN1CCOCC1, O=C[C@@H](O)[C@H](O)[C@H](O)CO, CCCCCCCCCCCCCCCC(=O)OC[C@H](O)[C@H]1OC(=O)C(O)=C1O, c1ccc2c(c1)c1cccc3ccc4cccc2c4c31, CCCCC(CC)COC(=O)/C=C\C(=O)OCC(CC)CCCC (stereo not given), CCCOCC(C)O (stereo not given), BrC1CCC(Br)C(Br)CCC(Br)C(Br)CCC1Br (stereo not given)
